How the values were obtained:
Experiment in all cases: log2 ratio of Biotin-Ahx-Ub-VS probe labelling (compound/DMSO); higher = less target engagement, active = hit call of the paper (q ≤ 0.05, log2 ratio ≤ -1)
Conditions in all cases: treatment time: 3 h
[1] = compound: CCC1N(CCc2sccc12)C(=O)CCl
Summary of the method: (§1)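 DUBs in HEK293T lysate were labelled with Biotin-Ahx-Ub-VS (0.5 µM final, 1 h) after a 3 h treatment with compound at 50 or 200 µM or with DMSO, done in triplicate on 495 µg of lysate per sample. NeutrAvidin-enriched proteins were digested with LysC and trypsin and run by diaPASEF LC-MS/MS. Median-normalised label-free quantities gave average base-two log ratios of compound to DMSO by unpaired t-test, restricted to proteins with at least 2 unique peptides.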

[2] = compound: CN1c2ccccc2C(CS1(=O)=O)NC(=O)CCl
Summary of the method: as §1

[3] = compound: Cl.ClCC(=O)N1CCc2ncncc2C1
Summary of the method: as §1

[4] = compound: Cl.Cn1ncc2C(CCCc12)NC(=O)CCl
Summary of the method: as §1

[5] = compound: ClCC(=O)NC1CCOc2ccccc12
Summary of the method: as §1

[6] = compound: ClCC(=O)NC1CCCc2ccccc12
Summary of the method: (§2)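 The values are mean compound-versus-vehicle ratios derived by unpaired t-test. For 3 h, triplicate HEK293T lysate samples (495 µg each) were treated with compound at a series of concentrations or with vehicle, after which Biotin-Ahx-Ub-VS was added to 0.5 µM final for 1 h. Labelled deubiquitinases were enriched with NeutrAvidin, digested with LysC and trypsin, and analysed by diaPASEF LC-MS/MS. Ratios are log2 values from global-median-normalised Spectronaut label-free quantities, using proteins with two or more unique peptides.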

[7] = compound: ClCC(=O)N[C@@H]1CCCc2ccccc12
Summary of the method: as §2

[8] = compound: ClCC(=O)N[C@H]1CCCc2ccccc12
Summary of the method: as §2

[9] = compound: CCC1N(CCc2cc(OC)c(Cl)cc12)C(=O)CCl
Summary of the method: as §1

[10] = compound: CCCC1N(CCc2cc(OC)c(OC)cc12)C(=O)CCl
Summary of the method: as §1

Measured: log2 ratio of Biotin-Ahx-Ub-VS probe labelling

USP8 (UniProt P40818)
UniProt P40818, sequence (P40818 whole entry): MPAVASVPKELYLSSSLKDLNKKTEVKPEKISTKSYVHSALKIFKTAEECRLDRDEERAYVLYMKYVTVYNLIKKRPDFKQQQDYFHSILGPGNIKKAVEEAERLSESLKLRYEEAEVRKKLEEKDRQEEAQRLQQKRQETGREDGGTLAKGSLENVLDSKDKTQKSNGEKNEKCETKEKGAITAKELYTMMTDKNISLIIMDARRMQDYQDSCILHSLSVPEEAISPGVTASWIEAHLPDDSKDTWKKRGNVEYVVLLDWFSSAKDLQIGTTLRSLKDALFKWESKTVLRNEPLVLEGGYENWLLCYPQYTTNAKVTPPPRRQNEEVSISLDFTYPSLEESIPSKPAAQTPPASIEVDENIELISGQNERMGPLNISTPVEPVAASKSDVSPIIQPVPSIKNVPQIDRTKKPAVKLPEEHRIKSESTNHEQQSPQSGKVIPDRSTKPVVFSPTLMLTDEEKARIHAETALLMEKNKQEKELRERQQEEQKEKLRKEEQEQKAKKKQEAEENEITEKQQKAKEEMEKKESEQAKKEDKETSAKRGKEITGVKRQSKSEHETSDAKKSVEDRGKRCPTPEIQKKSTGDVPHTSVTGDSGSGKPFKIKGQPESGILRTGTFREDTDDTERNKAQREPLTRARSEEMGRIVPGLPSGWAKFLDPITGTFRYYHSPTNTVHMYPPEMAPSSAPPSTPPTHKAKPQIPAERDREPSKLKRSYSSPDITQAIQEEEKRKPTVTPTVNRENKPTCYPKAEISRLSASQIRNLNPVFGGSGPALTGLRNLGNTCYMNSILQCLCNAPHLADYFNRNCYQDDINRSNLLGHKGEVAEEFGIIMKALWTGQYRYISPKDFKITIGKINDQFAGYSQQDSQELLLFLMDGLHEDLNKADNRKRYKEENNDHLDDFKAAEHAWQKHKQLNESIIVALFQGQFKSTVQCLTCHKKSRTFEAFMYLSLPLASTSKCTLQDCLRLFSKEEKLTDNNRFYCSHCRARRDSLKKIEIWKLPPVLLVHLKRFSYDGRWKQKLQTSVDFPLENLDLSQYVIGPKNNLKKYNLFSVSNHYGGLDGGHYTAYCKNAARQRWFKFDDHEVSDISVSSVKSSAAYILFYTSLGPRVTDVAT
inactive: [1]; compound concentration: 50uM -0.18 | [1]; compound concentration: 200uM -0.116 | [2]; compound concentration: 50uM -0.21 | [2]; compound concentration: 200uM -0.21 | [3]; compound concentration: 50uM -0.0841 | [3]; compound concentration: 200uM -0.378 | [4]; compound concentration: 50uM -0.0611 | [4]; compound concentration: 200uM 0.0851 | [5]; compound concentration: 50uM -0.212 | [5]; compound concentration: 200uM -0.0542 | [6]; compound concentration: 0.78uM -0.0473 | [6]; compound concentration: 1.56uM 0.0438 | [6]; compound concentration: 3.13uM -0.127 | [6]; compound concentration: 6.25uM -0.0217 | [6]; compound concentration: 12.5uM -0.0947 | [6]; compound concentration: 25uM -0.0983 | [6]; compound concentration: 50uM -0.0766 | [6]; compound concentration: 100uM -0.0121 | [6]; compound concentration: 200uM -0.102 | [7]; compound concentration: 0.78uM -0.0947 | [7]; compound concentration: 1.56uM -0.0445 | [7]; compound concentration: 3.13uM -0.000329 | [7]; compound concentration: 6.25uM -0.0324 | [7]; compound concentration: 12.5uM -0.0744 | [7]; compound concentration: 25uM -0.057 | [7]; compound concentration: 50uM -0.0549 | [7]; compound concentration: 100uM -0.0496 | [7]; compound concentration: 200uM -0.123 | [8]; compound concentration: 0.78uM -0.131 | [8]; compound concentration: 1.56uM -0.0656 | [8]; compound concentration: 3.13uM -0.0464 | [8]; compound concentration: 6.25uM 0.0547 | [8]; compound concentration: 12.5uM 0.00701 | [8]; compound concentration: 25uM -0.0406 | [8]; compound concentration: 50uM 0.000255 | [8]; compound concentration: 100uM -0.0245 | [8]; compound concentration: 200uM -0.143 | [9]; compound concentration: 50uM -0.0467 | [9]; compound concentration: 200uM -0.231 | [10]; compound concentration: 50uM -0.414 | [10]; compound concentration: 200uM -0.636

USP7 (UniProt Q93009)
UniProt Q93009, sequence (Q93009 whole entry, looked up): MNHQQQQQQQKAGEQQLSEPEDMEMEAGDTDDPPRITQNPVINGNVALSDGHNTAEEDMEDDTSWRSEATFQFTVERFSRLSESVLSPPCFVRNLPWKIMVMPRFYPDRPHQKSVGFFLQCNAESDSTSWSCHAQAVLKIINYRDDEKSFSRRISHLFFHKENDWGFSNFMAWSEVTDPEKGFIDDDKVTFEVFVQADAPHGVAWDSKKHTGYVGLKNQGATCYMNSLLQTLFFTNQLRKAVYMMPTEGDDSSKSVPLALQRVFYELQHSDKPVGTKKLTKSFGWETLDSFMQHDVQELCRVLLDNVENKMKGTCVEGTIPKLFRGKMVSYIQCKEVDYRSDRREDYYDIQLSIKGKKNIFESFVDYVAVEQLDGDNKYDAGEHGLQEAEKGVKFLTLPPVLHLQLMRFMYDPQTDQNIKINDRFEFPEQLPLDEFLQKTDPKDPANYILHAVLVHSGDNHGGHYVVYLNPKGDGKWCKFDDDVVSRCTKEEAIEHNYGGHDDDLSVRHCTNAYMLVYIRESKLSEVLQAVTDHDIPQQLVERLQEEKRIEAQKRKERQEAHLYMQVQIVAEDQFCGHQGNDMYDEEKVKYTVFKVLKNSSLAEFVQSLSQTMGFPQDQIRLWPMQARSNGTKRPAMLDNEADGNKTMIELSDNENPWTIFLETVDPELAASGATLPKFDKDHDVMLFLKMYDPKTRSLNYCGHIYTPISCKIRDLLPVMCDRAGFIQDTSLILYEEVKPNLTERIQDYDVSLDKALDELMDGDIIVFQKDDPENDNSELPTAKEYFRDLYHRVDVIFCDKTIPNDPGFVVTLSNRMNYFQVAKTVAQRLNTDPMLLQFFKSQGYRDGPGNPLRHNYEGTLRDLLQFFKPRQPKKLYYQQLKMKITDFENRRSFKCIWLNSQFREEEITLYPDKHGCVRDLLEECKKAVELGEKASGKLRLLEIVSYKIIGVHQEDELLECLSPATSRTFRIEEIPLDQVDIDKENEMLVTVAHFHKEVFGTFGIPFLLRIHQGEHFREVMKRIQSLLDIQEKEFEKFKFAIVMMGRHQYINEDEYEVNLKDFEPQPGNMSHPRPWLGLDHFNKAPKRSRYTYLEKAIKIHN
inactive: [1]; compound concentration: 50uM -0.421 | [2]; compound concentration: 50uM -0.133 | [2]; compound concentration: 200uM -0.121 | [3]; compound concentration: 50uM -0.0285 | [3]; compound concentration: 200uM -0.558 | [4]; compound concentration: 50uM 0.09 | [4]; compound concentration: 200uM -0.0475 | [5]; compound concentration: 50uM -0.0159 | [5]; compound concentration: 200uM -0.18 | [6]; compound concentration: 0.78uM -0.0291 | [6]; compound concentration: 1.56uM 0.0294 | [6]; compound concentration: 3.13uM -0.0887 | [6]; compound concentration: 6.25uM -0.0846 | [6]; compound concentration: 12.5uM -0.0893 | [6]; compound concentration: 25uM -0.157 | [6]; compound concentration: 50uM -0.0846 | [6]; compound concentration: 100uM -0.00996 | [6]; compound concentration: 200uM -0.173 | [7]; compound concentration: 0.78uM -0.245 | [7]; compound concentration: 1.56uM -0.104 | [7]; compound concentration: 3.13uM -0.126 | [7]; compound concentration: 6.25uM -0.0886 | [7]; compound concentration: 12.5uM -0.122 | [7]; compound concentration: 25uM -0.125 | [7]; compound concentration: 50uM -0.161 | [7]; compound concentration: 100uM -0.145 | [7]; compound concentration: 200uM -0.261 | [8]; compound concentration: 0.78uM -0.0919 | [8]; compound concentration: 1.56uM -0.155 | [8]; compound concentration: 3.13uM -0.109 | [8]; compound concentration: 6.25uM 0.00463 | [8]; compound concentration: 12.5uM -0.0828 | [8]; compound concentration: 25uM -0.0804 | [8]; compound concentration: 50uM -0.017 | [8]; compound concentration: 100uM -0.124 | [8]; compound concentration: 200uM -0.255 | [9]; compound concentration: 50uM -0.321 | [10]; compound concentration: 50uM -0.397
active: [1]; compound concentration: 200uM -1.24 | [9]; compound concentration: 200uM -1.17 | [10]; compound concentration: 200uM -1.18

USP24 (UniProt Q9UPU5)
UniProt Q9UPU5, sequence (Q9UPU5 whole entry): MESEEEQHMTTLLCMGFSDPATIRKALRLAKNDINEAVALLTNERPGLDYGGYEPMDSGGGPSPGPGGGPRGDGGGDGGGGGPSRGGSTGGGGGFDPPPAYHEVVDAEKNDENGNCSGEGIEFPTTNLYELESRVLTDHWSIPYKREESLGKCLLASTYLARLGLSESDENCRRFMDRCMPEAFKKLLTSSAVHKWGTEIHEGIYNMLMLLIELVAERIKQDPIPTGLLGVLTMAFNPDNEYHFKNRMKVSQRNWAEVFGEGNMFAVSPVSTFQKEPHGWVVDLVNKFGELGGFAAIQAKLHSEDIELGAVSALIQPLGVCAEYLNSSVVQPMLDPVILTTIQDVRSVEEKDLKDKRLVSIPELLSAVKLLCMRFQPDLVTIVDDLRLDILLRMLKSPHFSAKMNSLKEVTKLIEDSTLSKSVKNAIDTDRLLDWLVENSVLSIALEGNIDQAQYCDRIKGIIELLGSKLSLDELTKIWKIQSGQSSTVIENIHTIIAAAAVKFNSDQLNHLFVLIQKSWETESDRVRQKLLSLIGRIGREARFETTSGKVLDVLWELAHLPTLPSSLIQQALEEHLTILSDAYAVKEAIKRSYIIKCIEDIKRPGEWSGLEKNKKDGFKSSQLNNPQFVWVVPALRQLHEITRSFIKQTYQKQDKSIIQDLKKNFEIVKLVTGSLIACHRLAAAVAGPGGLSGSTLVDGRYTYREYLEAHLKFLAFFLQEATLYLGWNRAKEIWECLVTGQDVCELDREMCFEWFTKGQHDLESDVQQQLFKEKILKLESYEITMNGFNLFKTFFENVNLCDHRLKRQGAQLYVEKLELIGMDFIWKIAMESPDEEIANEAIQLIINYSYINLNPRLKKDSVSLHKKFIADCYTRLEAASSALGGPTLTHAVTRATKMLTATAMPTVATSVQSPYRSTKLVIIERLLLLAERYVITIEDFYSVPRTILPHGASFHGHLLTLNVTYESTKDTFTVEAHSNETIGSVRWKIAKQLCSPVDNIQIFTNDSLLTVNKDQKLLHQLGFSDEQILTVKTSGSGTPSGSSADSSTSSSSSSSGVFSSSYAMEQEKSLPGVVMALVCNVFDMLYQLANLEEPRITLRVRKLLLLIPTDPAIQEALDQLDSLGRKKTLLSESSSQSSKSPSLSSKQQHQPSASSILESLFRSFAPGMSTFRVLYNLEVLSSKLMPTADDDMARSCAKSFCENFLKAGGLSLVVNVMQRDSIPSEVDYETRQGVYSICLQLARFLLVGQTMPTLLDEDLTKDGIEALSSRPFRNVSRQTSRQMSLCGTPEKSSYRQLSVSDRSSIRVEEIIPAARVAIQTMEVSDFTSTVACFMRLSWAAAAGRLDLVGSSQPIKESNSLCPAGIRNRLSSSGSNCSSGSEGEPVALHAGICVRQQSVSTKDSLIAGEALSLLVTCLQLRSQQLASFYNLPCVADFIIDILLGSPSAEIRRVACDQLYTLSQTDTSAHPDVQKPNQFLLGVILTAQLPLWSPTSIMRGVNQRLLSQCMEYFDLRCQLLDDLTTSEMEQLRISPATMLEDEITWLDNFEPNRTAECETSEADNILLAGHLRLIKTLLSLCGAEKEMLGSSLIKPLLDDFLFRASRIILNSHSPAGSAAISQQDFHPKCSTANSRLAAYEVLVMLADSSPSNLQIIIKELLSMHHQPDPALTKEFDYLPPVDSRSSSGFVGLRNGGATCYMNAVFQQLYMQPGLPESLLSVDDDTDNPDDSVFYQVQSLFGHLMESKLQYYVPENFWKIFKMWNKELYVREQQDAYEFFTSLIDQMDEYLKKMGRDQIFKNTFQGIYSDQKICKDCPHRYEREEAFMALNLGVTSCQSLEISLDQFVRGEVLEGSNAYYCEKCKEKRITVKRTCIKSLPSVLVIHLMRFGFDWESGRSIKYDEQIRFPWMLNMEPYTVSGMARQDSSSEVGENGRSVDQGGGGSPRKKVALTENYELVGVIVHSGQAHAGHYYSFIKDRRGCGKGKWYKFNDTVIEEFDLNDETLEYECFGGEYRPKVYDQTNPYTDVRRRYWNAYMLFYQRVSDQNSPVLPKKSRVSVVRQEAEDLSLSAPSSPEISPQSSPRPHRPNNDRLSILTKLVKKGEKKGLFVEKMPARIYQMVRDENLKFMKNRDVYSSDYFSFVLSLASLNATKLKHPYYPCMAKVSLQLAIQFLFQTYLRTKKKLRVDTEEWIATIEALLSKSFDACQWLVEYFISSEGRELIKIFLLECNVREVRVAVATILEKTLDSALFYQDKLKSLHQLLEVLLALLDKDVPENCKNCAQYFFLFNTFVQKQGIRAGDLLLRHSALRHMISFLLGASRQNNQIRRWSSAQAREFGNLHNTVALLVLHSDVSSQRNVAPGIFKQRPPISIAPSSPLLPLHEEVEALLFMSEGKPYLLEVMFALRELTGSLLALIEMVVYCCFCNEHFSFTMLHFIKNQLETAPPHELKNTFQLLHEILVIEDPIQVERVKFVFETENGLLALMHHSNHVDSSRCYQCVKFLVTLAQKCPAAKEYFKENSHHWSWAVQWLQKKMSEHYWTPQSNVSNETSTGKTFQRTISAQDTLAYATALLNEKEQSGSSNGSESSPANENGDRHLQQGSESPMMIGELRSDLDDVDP
active: [1]; compound concentration: 200uM -1.29 | [9]; compound concentration: 200uM -1.37 | [10]; compound concentration: 200uM -1.41
inactive: [1]; compound concentration: 50uM -0.392 | [2]; compound concentration: 50uM -0.121 | [2]; compound concentration: 200uM -0.347 | [3]; compound concentration: 50uM 0.151 | [3]; compound concentration: 200uM -0.708 | [4]; compound concentration: 50uM 0.209 | [4]; compound concentration: 200uM -0.13 | [5]; compound concentration: 50uM 0.141 | [5]; compound concentration: 200uM -0.46 | [6]; compound concentration: 0.78uM -0.028 | [6]; compound concentration: 1.56uM 0.0284 | [6]; compound concentration: 3.13uM -0.0886 | [6]; compound concentration: 6.25uM -0.0483 | [6]; compound concentration: 12.5uM -0.117 | [6]; compound concentration: 25uM -0.177 | [6]; compound concentration: 50uM -0.175 | [6]; compound concentration: 100uM -0.0863 | [6]; compound concentration: 200uM -0.2 | [7]; compound concentration: 0.78uM -0.148 | [7]; compound concentration: 1.56uM -0.0805 | [7]; compound concentration: 3.13uM -0.0521 | [7]; compound concentration: 6.25uM -0.105 | [7]; compound concentration: 12.5uM -0.0644 | [7]; compound concentration: 25uM -0.126 | [7]; compound concentration: 50uM -0.193 | [7]; compound concentration: 100uM -0.134 | [7]; compound concentration: 200uM -0.343 | [8]; compound concentration: 0.78uM -0.009 | [8]; compound concentration: 1.56uM -0.013 | [8]; compound concentration: 3.13uM -0.0452 | [8]; compound concentration: 6.25uM -0.0162 | [8]; compound concentration: 12.5uM -0.088 | [8]; compound concentration: 25uM -0.093 | [8]; compound concentration: 50uM -0.0741 | [8]; compound concentration: 100uM -0.151 | [8]; compound concentration: 200uM -0.346 | [9]; compound concentration: 50uM -0.366 | [10]; compound concentration: 50uM -0.409

Source: the supplement of paper PMC11732987, “Enantioselective OTUD7B fragment discovery through chemoproteomics screening and high-throughput optimisation” (Communications Chemistry, 2025)
